Out of some 5,500 compounds screened, about 2,000 (36%) were called active. Roughly 18% stayed inconclusive and do not appear here. Cut-off read from the data, not from the text of the source: active = normalized growth mostly below about 0.91 (no sharp cut-off); inconclusive = no clear call, values can overlap the other calls; inactive = mostly above about 0.92. The list shows a part of the results.
Test: chemical genetic growth profiling, strain panel (AID 1159580);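 note: tested at 20 µM; growth read once vehicle control cultures reached saturation at 30 °C; 1 = growth at the plate median or of vehicle wells; lower values mean less growth of the strain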
Settings: growth OD

Measured: normalized growth

O=C(O)CCC(=O)c1ccc(-c2ccccc2)cc1
inactive: S. cerevisiae deletion strains, locus YKL068W, active compounds read low 1 | S. cerevisiae deletion strains, locus YKL085W, strain MDH1 (second series), active compounds read low 0.939 | S. cerevisiae deletion strains, locus YKL085W, strain MDH1, active compounds read low 0.939 | S. cerevisiae deletion strains, locus YKL160W, strain elf1, active compounds read low 0.961 | S. cerevisiae deletion strains, locus YKL190W, strain CNB1, active compounds read low 0.996 | S. cerevisiae deletion strains, locus YKR001C, strain vps1, active compounds read low 0.92 | S. cerevisiae deletion strains, locus YKR026C, strain gcn3, active compounds read low 0.944 | S. cerevisiae deletion strains, locus YKR091W, strain srl3, active compounds read low 0.979 | S. cerevisiae deletion strains, locus YLL001W, strain dnm1, active compounds read low 0.947 | S. cerevisiae deletion strains, locus YLL026W, active compounds read low 0.989 | S. cerevisiae deletion strains, locus YLL041C, strain sdh2, active compounds read low 0.979 | S. cerevisiae deletion strains, locus YLR027C, strain aat2, active compounds read low 0.978 | S. cerevisiae deletion strains, locus YLR039C, strain RIC1, active compounds read low 0.855 | S. cerevisiae deletion strains, locus YLR058C, strain SHM2, active compounds read low 0.978 | S. cerevisiae deletion strains, locus YLR102C, strain apc9, active compounds read low 0.981 | S. cerevisiae deletion strains, locus YLR113W, strain HOG1, active compounds read low 0.865 | S. cerevisiae deletion strains, locus YLR221C, strain rsa3, active compounds read low 0.997 | S. cerevisiae deletion strains, locus YLR258W, strain gsy2, active compounds read low 1 | S. cerevisiae deletion strains, locus YLR262C, strain YPT6, active compounds read low 0.821 | S. cerevisiae deletion strains, locus YLR268W, strain sec22, active compounds read low 0.894 | S. cerevisiae deletion strains, locus YLR320W, strain mms22, active compounds read low 1.01 | S. cerevisiae deletion strains, locus YLR330W, strain CHS5, active compounds read low 0.994 | S. cerevisiae deletion strains, locus YLR342W, strain FKS1 (second series), active compounds read low 0.986 | S. cerevisiae deletion strains, locus YLR342W, strain FKS1, active compounds read low 0.934 | S. cerevisiae deletion strains, locus YLR357W, strain rsc2, active compounds read low 0.903 | S. cerevisiae deletion strains, locus YLR370C, strain arc18, active compounds read low 0.984 | S. cerevisiae deletion strains, locus YLR371W, strain rom2, active compounds read low 0.962 | S. cerevisiae deletion strains, locus YLR384C, strain iki3, active compounds read low 0.964 | S. cerevisiae deletion strains, locus YLR418C, strain cdc73, active compounds read low 0.902 | S. cerevisiae deletion strains, locus YML016C, strain PPZ1, active compounds read low 0.988 | S. cerevisiae deletion strains, locus YML032C, strain rad52, active compounds read low 0.938 | S. cerevisiae deletion strains, locus YML120C, strain ndi1, active compounds read low 0.971 | S. cerevisiae deletion strains, locus YML124C, strain tub3, active compounds read low 0.981 | S. cerevisiae deletion strains, locus YMR058W, strain fet3, active compounds read low 0.978 | S. cerevisiae deletion strains, locus YMR078C, strain ctf18, active compounds read low 0.963 | S. cerevisiae deletion strains, locus YMR125W, strain sto1, active compounds read low 0.979 | S. cerevisiae deletion strains, locus YMR129W, active compounds read low 0.987 | S. cerevisiae deletion strains, locus YMR205C, strain PFK2, active compounds read low 0.974 | S. cerevisiae deletion strains, locus YMR223W, strain ubp8, active compounds read low 0.974 | S. cerevisiae deletion strains, locus YMR231W, strain pep5, active compounds read low 0.972 | S. cerevisiae deletion strains, locus YMR263W, strain SAP30, active compounds read low 0.972 | S. cerevisiae deletion strains, locus YMR307W, strain GAS1, active compounds read low 0.939 | S. cerevisiae deletion strains, locus YNL067W, strain RPL9B, active compounds read low 0.957 | S. cerevisiae deletion strains, locus YNL071W, strain lat1, active compounds read low 0.951 | S. cerevisiae deletion strains, locus YNL128W, strain TEP1, active compounds read low 0.982 | S. cerevisiae deletion strains, locus YNL153C, strain GIM3, active compounds read low 0.985 | S. cerevisiae deletion strains, locus YNL209W, strain ssb2, active compounds read low 0.993 | S. cerevisiae deletion strains, locus YNL233W, strain BNI4, active compounds read low 0.97 | S. cerevisiae deletion strains, locus YNL248C, strain rpa49, active compounds read low 0.993 | S. cerevisiae deletion strains, locus YNL250W, strain rad50, active compounds read low 0.977 | S. cerevisiae deletion strains, locus YNL307C, strain MCK1, active compounds read low 0.963 | S. cerevisiae deletion strains, locus YNL322C, strain KRE1 (second series), active compounds read low 0.97 | S. cerevisiae deletion strains, locus YNL322C, strain KRE1, active compounds read low 0.998 | S. cerevisiae deletion strains, locus YNR049C, strain mso1, active compounds read low 0.987 | S. cerevisiae deletion strains, locus YNR052C, strain pop2, active compounds read low 0.972 | S. cerevisiae deletion strains, locus YOL006C, strain TOP1, active compounds read low 0.889 | S. cerevisiae deletion strains, locus YOL012C, strain htz1 0.779 | S. cerevisiae deletion strains, locus YOL147C, strain pex11, active compounds read low 0.98 | S. cerevisiae deletion strains, locus YOR001W, strain rrp6, active compounds read low 0.955 | S. cerevisiae deletion strains, locus YOR061W, strain CKA2, active compounds read low 0.956 | S. cerevisiae deletion strains, locus YOR069W, strain VPS5, active compounds read low 0.987 | S. cerevisiae deletion strains, locus YOR070C, strain gyp1, active compounds read low 0.988 | S. cerevisiae deletion strains, locus YOR080W, strain dia2, active compounds read low 0.979 | S. cerevisiae deletion strains, locus YOR083W, strain WHI5, active compounds read low 0.953 | S. cerevisiae deletion strains, locus YOR106W, strain vam3, active compounds read low 0.935 | S. cerevisiae deletion strains, locus YOR136W, strain idh2, active compounds read low 0.968 | S. cerevisiae deletion strains, locus YOR144C, strain elg1, active compounds read low 0.972 | S. cerevisiae deletion strains, locus YOR184W, strain ser1, active compounds read low 0.905 | S. cerevisiae deletion strains, locus YOR265W, strain rbl2, active compounds read low 0.996 | S. cerevisiae deletion strains, locus YOR270C, strain vph1, active compounds read low 0.95 | S. cerevisiae deletion strains, locus YOR290C, strain snf2, active compounds read low 0.978 | S. cerevisiae deletion strains, locus YOR316C, strain cot1, active compounds read low 0.984 | S. cerevisiae deletion strains, locus YPL051W, strain arl3, active compounds read low 0.958 | S. cerevisiae deletion strains, locus YPL055C, strain LGE1, active compounds read low 0.973 | S. cerevisiae deletion strains, locus YPL078C, strain atp4, active compounds read low 0.941 | S. cerevisiae deletion strains, locus YPL106C, strain sse1, active compounds read low 1.06 | S. cerevisiae deletion strains, locus YPL240C, strain hsp82, active compounds read low 0.999 | S. cerevisiae deletion strains, locus YPL241C, strain CIN2, active compounds read low 0.996 | S. cerevisiae deletion strains, locus YPR119W, strain clb2, active compounds read low 0.972 | S. cerevisiae deletion strains, locus YPR141C, strain kar3, active compounds read low 1.01 | S. cerevisiae deletion strains, locus YPR163C, strain tif3, active compounds read low 0.967 | S. cerevisiae deletion strains, locus YPR167C, strain met16, active compounds read low 0.967 | S. cerevisiae deletion strains, strain wtn01, active compounds read low 0.932 | S. cerevisiae strains, strain wild type, active compounds read low 0.99
active: S. cerevisiae deletion strains, locus YKL009W, strain mrt4, active compounds read low 0.799 | S. cerevisiae deletion strains, locus YLR262C, strain YPT6 (second series), active compounds read low 0.765 | S. cerevisiae deletion strains, locus YNL183C, strain NPR1, active compounds read low 0.724 | S. cerevisiae deletion strains, locus YNL271C, strain bni1, active compounds read low 0.909 | S. cerevisiae deletion strains, locus YNL298W, strain CLA4, active compounds read low 0.826 | S. cerevisiae deletion strains, locus YOR231W, strain MKK1, active compounds read low 0.724 | S. cerevisiae deletion strains, locus YPL256C, strain CLN2, active compounds read low 0.78
